Reference: PMC4336329 (PLoS ONE, 2015)
Among all 310,000 compounds or so, about 14,000 (4.5%) showed an effect of 50% or more. Effects have a minus sign here. The list comes from a sample in which strong results are over-represented; it also holds similar structures and randomly drawn compounds.

Each compound was assayed against human ether-à-go-go-related gene (hERG) potassium channel (human, UniProt Q12809) (assay: primary screen, population patch clamp on CHO cells stably expressing hERG; higher = less effect of the substance).
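Further: peak tail current of the secondary pulse compared with the same well before compound.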

human ether-à-go-go-related gene (hERG) potassium channel, sequence (Q12809 whole entry, looked up): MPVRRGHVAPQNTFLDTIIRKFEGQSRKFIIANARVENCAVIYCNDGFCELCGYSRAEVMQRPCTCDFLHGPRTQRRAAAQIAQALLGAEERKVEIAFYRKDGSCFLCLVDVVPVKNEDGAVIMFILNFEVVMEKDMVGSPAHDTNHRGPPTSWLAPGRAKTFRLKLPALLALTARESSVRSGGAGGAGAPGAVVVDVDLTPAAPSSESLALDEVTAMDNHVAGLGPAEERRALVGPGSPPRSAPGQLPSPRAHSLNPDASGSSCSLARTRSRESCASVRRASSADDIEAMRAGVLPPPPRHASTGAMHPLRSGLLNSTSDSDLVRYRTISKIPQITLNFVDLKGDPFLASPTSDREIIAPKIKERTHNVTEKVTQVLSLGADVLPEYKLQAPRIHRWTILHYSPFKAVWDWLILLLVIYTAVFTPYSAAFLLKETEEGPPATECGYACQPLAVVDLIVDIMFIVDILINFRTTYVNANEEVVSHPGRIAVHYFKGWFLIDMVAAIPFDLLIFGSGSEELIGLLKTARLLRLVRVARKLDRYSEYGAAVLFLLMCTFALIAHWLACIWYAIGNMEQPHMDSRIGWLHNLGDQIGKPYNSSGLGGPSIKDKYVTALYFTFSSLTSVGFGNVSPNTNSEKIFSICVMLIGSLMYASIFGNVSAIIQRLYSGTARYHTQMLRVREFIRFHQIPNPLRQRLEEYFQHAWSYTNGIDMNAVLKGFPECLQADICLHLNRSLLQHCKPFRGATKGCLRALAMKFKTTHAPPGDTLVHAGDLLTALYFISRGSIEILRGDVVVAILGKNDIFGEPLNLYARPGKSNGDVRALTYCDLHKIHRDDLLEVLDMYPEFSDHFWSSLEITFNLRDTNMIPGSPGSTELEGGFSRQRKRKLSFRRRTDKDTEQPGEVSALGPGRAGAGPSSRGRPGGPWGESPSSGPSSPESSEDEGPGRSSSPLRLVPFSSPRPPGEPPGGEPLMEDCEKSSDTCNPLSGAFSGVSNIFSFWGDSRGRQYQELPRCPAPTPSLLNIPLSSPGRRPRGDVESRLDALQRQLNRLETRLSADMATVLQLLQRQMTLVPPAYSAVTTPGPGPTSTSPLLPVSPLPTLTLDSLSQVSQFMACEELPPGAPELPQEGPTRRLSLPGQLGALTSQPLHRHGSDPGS

Compound | hERG current change (%, negative = inhibition) at 10uM [%]
Cc1csc(NC(=O)c2ccccc2C(=O)O)n1 | -0.365
O=C(c1cc(-c2ccncc2)nc2ccccc12)N1CCC2(CC1)OCCO2 | -25.9
COc1ccc(CCC(=O)NCCOc2ccc(Cl)cc2)cc1 | -7.98
CCOc1ccccc1CN1CCN(C2CCSCC2)CC1CCO (stereo not drawn) | -25.9
CCn1c(CCn2ccnc2C)n[nH]c1=S | -1.48
Cc1ccc2c(c1)c1nc3ccccc3nc1n2C | 21.3
CCN(CC)C(=O)Oc1ccc(Br)cc1C(=O)Nc1ccc(F)c(Cl)c1 | 2.76
Cc1c(C(=O)NCc2cccnc2)sc2nc(-c3ccccc3)cn12 | -55.2
CCOC(=O)/C(C#N)=C/c1ccc(OC(=O)c2ccccn2)cc1 | -5.99
CCOc1ccc(NC(=O)CN(C)C(=O)Cn2cnc3c2c(=O)n(C)c(=O)n3C)cc1OCC | 5.62
O=C(NCCc1ccccc1)C1CCC(=O)N(CCCN2CCCC2=O)C1 (stereo not drawn) | 5.82
C=CCOc1ccccc1/C=N/NC(=O)c1ccc(Cl)cc1Cl | -6.98
COc1cccc(CN2CCN(Cc3ccc4c(NC(C)=O)cccc4n3)CC2CCO)c1 (stereo not drawn) | 5.13
CCOCCCNC(=O)c1cc2c(=O)n3cccc(C)c3nc2s1 | 12.6
CCCCn1c(N)c(N(CC(C)C)C(=O)c2ccc(S(=O)(=O)N3CCCCCC3)cc2)c(=O)[nH]c1=O | 9.58
Cl.Clc1cccc(Cl)c1CNC1CCCC1 | 13.5
Cc1ccc2nc3c(cc(C(=O)NC4CCS(=O)(=O)C4)n3Cc3ccccc3)c(=O)n2c1 (stereo not drawn) | 19.6
Cc1ccc(S(=O)(=O)NCCCCCC(=O)Nc2cccc(C)c2)cc1 | -39.2
O=C(CSc1nnc(-c2ccccc2O)n1Cc1ccccc1)NNC(=O)c1ccccc1O | 0.52
COc1ccc(OC)c(CN2CCN(C(=O)c3cccc(S(=O)(=O)Nc4ccc(C)cc4)c3)CC2)c1 | -34.6
CCCCN(CC)CCCNC(=S)Nc1ccc2nc3n(c(=O)c2c1)CCCCC3 | -11.9
Cc1nc2sccn2c(=O)c1CCN1CCC(=C(c2ccccc2)c2ccc(F)cc2)CC1 | -78
O=C(c1ccco1)N1CCN(Cc2cc(=O)c(OCc3ccc(F)cc3)co2)CC1 | -62.2
CN1CCN(S(=O)(=O)c2ccc(=O)[nH]c2)CC1 | 7.85
